Test results as given in PubChem BioAssay (Tox21).
Results filed as inconclusive are left out. Where a call stands in place of a potency, no number is given. Unmarked numbers belong to inactive results. Activity calls are given as the source filed them. Calls follow the shape of the dose curve; as a rule, active = well fitted curve in the direction sought with a large enough effect in the repeat runs; inconclusive = weak or mixed curves; inactive = no such curve, though single readings can be large; an effect the other way counts as inactive or inconclusive.

Key:
[1] = qHTS RealTime-Glo MT Cell Viability Assay in HEK293 cells - 16 hour (AID 1224872); also: nearly all actives have a fitted effect of over 50% in size; also: potency is read from the fitted curve at half-maximal effect
Summary of the method: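 Quantitative high-throughput screen of the Tox21 10K library in HEK293: cells and RealTime-Glo reagents plated together, compound added at 5 h, luminescence monitored through 40 h at 37 C.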

[2] = qHTS RealTime-Glo MT Cell Viability Assay in HepG2 cells - 8 hour (AID 1224873); also: nearly all actives have a fitted effect of over 55% in size; also: potency is read from the fitted curve at half-maximal effect
Summary of the method: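 Real-time viability: cells seeded at 600 per well together with NanoLuc and cell-permeant prosubstrate, compounds added after 5 h incubation. Luminescence tracked at 0, 8, 16, 24, 32 and 40 h of exposure.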

[3] = qHTS RealTime-Glo MT Cell Viability Assay in HEK293 cells - 40 hour (AID 1224874); details: RealTime-Glo luminescence; max response: stronger effect = lower value; also: nearly all actives have a fitted effect of over 50% in size; also: potency is read from the fitted curve at half-maximal effect
Summary of the method: (§1)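 Luminescence readout at each listed time point; HEK293, 600 cells/well, RealTime-Glo MT reagent added with cells; compounds pinned (23 nL in DMSO) after 5 h at 37 C; continuous culture at 37 C.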

[4] = A CellTox Green Cytotoxicity Assay to monitor cytotoxicity in HEK293 cells - 24 hour (AID 1224875); also: nearly all actives have a fitted effect of over 45% in size; also: potency is read from the fitted curve at half-maximal effect
Summary of the method: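 Read-out: fluorescence of a cell-impermeant cyanine dye staining DNA of dead cells, proportional to cytotoxicity. HEK293, 600 cells/well with reagent, compound (23 nL DMSO) added after 5 h; reads at 0, 8, 16, 24, 32, 40 h.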

[5] = A CellTox Green Cytotoxicity Assay to monitor cytotoxicity in HepG2 cells - 16 hour (AID 1224876); also: nearly all actives have a fitted effect of over 45% in size; also: potency is read from the fitted curve at half-maximal effect
Summary of the method: (§2)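 HepG2, 600 cells/well premixed w/ CellTox Green; 5 h settle, 37 C/5% CO2; pintool cpd add (DMSO); 37 C, 40 h; fluorescence read at 0, 8, 16, 24, 32, 40 h.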

[6] = qHTS RealTime-Glo MT Cell Viability Assay in HepG2 cells - 32 hour (AID 1224877); also: nearly all actives have a fitted effect of over 55% in size; also: potency is read from the fitted curve at half-maximal effect
Summary of the method: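 Compound treatment began 5 h after plating HepG2 cells (600/well) with NanoLuc luciferase and prosubstrate. Plates stayed at 37 C for 40 h; luminescence was captured at six time points, 0 h through 40 h.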

[7] = A CellTox Green Cytotoxicity Assay to monitor cytotoxicity in HepG2 cells - 24 hour (AID 1224878); also: nearly all actives have a fitted effect of over 45% in size; also: potency is read from the fitted curve at half-maximal effect
Summary of the method: as §2

[8] = A CellTox Green Cytotoxicity Assay to monitor cytotoxicity in HepG2 cells - 40 hour (AID 1224879); also: nearly all actives have a fitted effect of over 40% in size; also: potency is read from the fitted curve at half-maximal effect
Summary of the method: as §2

[9] = qHTS RealTime-Glo MT Cell Viability Assay in HEK293 cells - 0 hour (AID 1224880); also: top concentration of the series differs between compounds; nearly all actives have a fitted effect of over 45% in size
Summary of the method: as §1

SMILES | Potency [1] | Potency [2] | max response [3] | Potency [4] | Potency [5] | Potency [6] | Potency [7] | Potency [8] | Potency [9] | Potency [3]
CSc1ccc(C(=O)c2[nH]c(=O)[nH]c2C)cc1 | inactive | inactive | 2.74% | inactive | inactive | inactive | inactive | inactive | inactive | –
N=C1N=C(N)c2cc3ccccc3cc21 | 27.5 µM (active) | – | – | 54.9 µM (active) | 43.6 µM (active) | 24.5 µM (active) | 24.5 µM (active) | 24.5 µM (active) | inactive | 32.1 µM (active)
O=C1C=CC(=O)N1c1ccc(Cc2ccc(N3C(=O)C=CC3=O)cc2)cc1 | 17.4 µM (active) | – | – | 38.9 µM (active) | 13.8 µM (active) | 12.3 µM (active) | 11 µM (active) | 7.76 µM (active) | – | 12.3 µM (active)
CCN(CC)CCCC(C)Nc1c2ccc(Cl)cc2nc2ccc(OC)cc12 (stereo not given) | 4.25 µM (active) | – | – | 10.7 µM (active) | 16.9 µM (active) | 6.01 µM (active) | 9.52 µM (active) | 6.01 µM (active) | inactive | 3.01 µM (active)
O=C1C=CC(=O)N1 | 15.9 µM (active) | – | – | 20 µM (active) | 25.2 µM (active) | 22.5 µM (active) | 20 µM (active) | – | – | 11.3 µM (active)
CC(C)OC(=O)c1cc2c(OCC(O)CNC(C)(C)C)cccc2[nH]1 (stereo not given) | 4.77 µM (active) | inactive | – | – | inactive | inactive | inactive | – | inactive | 9.52 µM (active)
COc1cccc(N)c1 | inactive | inactive | -1.08% | inactive | inactive | inactive | inactive | inactive | inactive | –
C/C=C(\C)C(=O)OCc1ccccc1 | inactive | – | -2.09% | inactive | inactive | inactive | inactive | inactive | inactive | –
Cc1cc(O)c2ccccc2c1O | 7.56 µM (active) | – | – | 9.52 µM (active) | 13.4 µM (active) | 13.4 µM (active) | 13.4 µM (active) | 13.4 µM (active) | – | 8.49 µM (active)
O=[N+]([O-])c1cc(Cl)c(Cl)c(Cl)c1Cl | inactive | inactive | – | – | inactive | inactive | – | – | inactive | –
S=c1[nH]c2ccccc2s1 | inactive | inactive | – | 43.6 µM (active) | – | inactive | – | inactive | inactive | –
CO[Si](CCCNc1ccccc1)(OC)OC | inactive | – | 16.6% | inactive | inactive | inactive | inactive | inactive | inactive | –
CCN(CC)CCNC(=O)c1c(C)[nH]c(/C=C2\C(=O)Nc3ccc(F)cc32)c1C | 10.7 µM (active) | – | – | 23.9 µM (active) | 21.3 µM (active) | 19 µM (active) | 19 µM (active) | 9.52 µM (active) | inactive | 8.49 µM (active)
CC(C)(C)c1ccc(C(=O)CCCN2CCC(OC(c3ccccc3)c3ccccc3)CC2)cc1 | 8.49 µM (active) | 19 µM (active) | – | 21.3 µM (active) | 23.9 µM (active) | 19 µM (active) | 23.9 µM (active) | – | inactive | 9.52 µM (active)
Oc1ccc(N=Nc2ccccc2)cc1 | 15.7 µM (active) | inactive | – | – | inactive | inactive | – | – | inactive | 22.2 µM (active)
CC(C)=CCOc1ccc(/C=C/C(=O)c2ccc(OCC=C(C)C)cc2OCC(=O)O)cc1 | inactive | inactive | 1.22% | inactive | inactive | inactive | inactive | inactive | inactive | –
Cc1cccc(S(=O)(=O)O)c1C | inactive | inactive | -3.36% | inactive | inactive | inactive | inactive | inactive | inactive | –
CC(C)(C)c1ccc(C(=O)O)cc1 | inactive | inactive | -13.2% | inactive | inactive | inactive | inactive | – | inactive | –
CCCCCCCC/C=C/CCCCCCCC1=NCCN1CCO | 21.9 µM (active) | – | – | 24.5 µM (active) | 21.9 µM (active) | 15.5 µM (active) | 13.8 µM (active) | 12.3 µM (active) | – | 19.5 µM (active)
Cc1ccc(O)c2ncccc12 | inactive | inactive | -18.6% | inactive | inactive | inactive | – | 7.56 µM (active) | – | –
Fc1ccc([C@@H]2CCNC[C@H]2COc2ccc3c(c2)OCO3)cc1 | inactive | inactive | – | inactive | 23.9 µM (active) | – | 26.8 µM (active) | 26.8 µM (active) | – | –
N#CSc1ccc(N)c([N+](=O)[O-])c1 | 43.9 µM (active) | inactive | – | inactive | inactive | inactive | inactive | – | inactive | 49.3 µM (active)
O=C(OCC(COC(=O)c1ccccc1)(COC(=O)c1ccccc1)COC(=O)c1ccccc1)c1ccccc1 | 43.6 µM (active) | – | – | – | inactive | inactive | inactive | – | inactive | 48.9 µM (active)

SMILES | Potency [1] | Potency [2] | max response [3] | Potency [4] | Potency [5] | Potency [6] | Potency [7] | Potency [8] | Potency [9] | Potency [3]
O=C(Nc1cccc(C(F)(F)F)c1)c1cc(Br)cc(Br)c1O | – | inactive | – | inactive | inactive | – | 19.5 µM (active) | 19.5 µM (active) | – | 3.89 µM (active)
Cc1cccc2c1cc1ccc3cccc4ccc2c1c34 | – | – | – | – | inactive | inactive | inactive | inactive | – | –
CCN(C(=O)N(CC)c1ccccc1)c1ccccc1 | – | inactive | – | inactive | inactive | inactive | inactive | inactive | inactive | –
CN(C)c1ccc(C2(c3ccc(N(C)C)cc3)OC(=O)c3cc(N(C)C)ccc32)cc1 | inactive | – | -1.22% | inactive | inactive | – | inactive | inactive | inactive | –
CN1CCN(CCC(=O)N2c3ccccc3Sc3ccc(C(F)(F)F)cc32)CC1 | – | inactive | – | – | 10.7 µM (active) | 26.8 µM (active) | 15.1 µM (active) | 21.3 µM (active) | inactive | –
N=C1N=C(N)c2ccccc21 | – | inactive | – | inactive | inactive | – | – | 43.6 µM (active) | inactive | 24.5 µM (active)
CCCCCCCCCCCCCCCCCC[N+](C)(C)C | 24.6 µM (active) | – | – | 39 µM (active) | – | – | – | 49.1 µM (active) | – | 7.79 µM (active)
OCCCCCCCCCCCCBr | – | inactive | – | inactive | inactive | inactive | inactive | – | inactive | 11.1 µM (active)
Cc1cc(C2CCCCC2)n(O)c(=O)c1 | – | inactive | – | inactive | inactive | inactive | inactive | – | inactive | 1.69 µM (active)
CCCCC(CC)COC(=O)c1ccccc1C(=O)O (stereo not given) | inactive | – | – | inactive | inactive | inactive | inactive | inactive | inactive | –
O=Cc1cc(O)ccc1Br | – | inactive | – | – | inactive | inactive | – | – | – | –
OCc1c[nH]c2ccccc12 | – | – | – | – | inactive | inactive | inactive | – | – | –
Oc1ccc(C2(c3ccc(O)cc3)CC3CC2C2CCCC32)cc1 (stereo not given) | – | inactive | – | – | inactive | inactive | inactive | – | inactive | 41.9 µM (active)
CN(C/C=C/C#CC(C)(C)C)Cc1cccc2ccccc12 | – | inactive | – | – | inactive | inactive | inactive | inactive | – | –
Oc1ccc2c(c1)-c1ccccc1C2 | inactive | – | – | – | – | inactive | 49 µM (active) | 49 µM (active) | inactive | –
Fc1ccc(C(c2ccc(F)cc2)N2CCN(C/C=C/c3ccccc3)CC2)cc1 | – | – | – | inactive | inactive | – | inactive | inactive | inactive | 19 µM (active)
CC(C)(C)NC(=O)[C@@H]1C[C@@H]2CCCC[C@@H]2CN1C[C@@H](O)[C@H](Cc1ccccc1)NC(=O)[C@H](CC(N)=O)NC(=O)c1ccc2ccccc2n1 | 24.9 µM (active) | – | – | – | – | – | 55.7 µM (active) | 49.6 µM (active) | – | 17.6 µM (active)
COc1cc(-c2nc(NC(=O)c3cc4cc(C)cc(C)c4n3CC(=O)O)sc2CCC2CCCCC2)c(OC)cc1Cl | – | – | – | inactive | – | 40 µM (active) | – | 44.9 µM (active) | inactive | 22.5 µM (active)
CCc1cc(SCc2sc(-c3ccc(C(F)(F)F)cc3)nc2CN2CCN(c3ccc(OC)cc3)CC2)ccc1OCC(=O)O | 19.5 µM (active) | – | – | – | inactive | – | inactive | – | inactive | 19.5 µM (active)
CCCCCOc1ccccc1/C(=C\SC)n1ccnc1 | – | inactive | – | inactive | inactive | inactive | inactive | – | inactive | –
On1ccccc1=S | 3.85 µM (active) | – | – | – | 1.93 µM (active) | 0.485 µM (active) | 0.432 µM (active) | 0.385 µM (active) | – | 3.85 µM (active)
O=C1CCCc2c1cc1ccc3cccc4ccc2c1c34 | – | – | – | inactive | inactive | inactive | inactive | – | – | 9.89 µM (active)
